Sampled rows, rich in hits. Any-hit rate of the full collection: about 2.1%.
GSIS activator = GLuc luminescence reporter in INS-1E cells, primary screen for activators of glucose-dependent secretion of insulin | INS-1E GLuc reporter insulin secretion, 2-3 h | activation, % at 16.6 µM | actives 0.61% (n = 370,000);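 active = lowest replicate activation of at least 40%, so every replicate reaches that level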;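 note: 0% = median of neutral control wells and 100% = median of IBMX positive control wells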
HIV Env fusion = inhibitors of HIV-1 Env-driven cell-cell fusion, primary screen, HeLa-JRFL effector, CEM21 target cells, luciferase; inhibition, % at 12.3 µM; actives 1.1% (n = 360,000); AID 651610, 2012;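 active = mean replicate inhibition score of at least 50 and every replicate individually at or above 50; inconclusive = only one of the two criteria met; inactive = mean below 50 and not all replicates reaching 50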;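 note: 0% = plate neutral controls and 100% = maraviroc near 300 nM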
MLL AF4-AF9 inh = inhibitors of AF4 peptide binding to AF9, primary screen, biochemical, AlphaScreen, biotin-AF4 peptide, FLAG-AF9, single point | Protein AF-9 (Homo sapiens), P42568 | inhibition, % at 10 µM | actives 0.47% (n = 350,000);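 active = every replicate reaching a set inhibition limit, whatever the replicate mean, cut at about 25% in these data; inconclusive = mean inhibition reaches that limit but some replicates miss it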;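 note: 0% = plate neutral control median and 100% = total signal loss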
NSD2 HMT inh = NSD2 histone methyltransferase inhibitors, primary screen, biochemical, AlphaScreen, single concentration, set 2 | actives 0.54% (n = 310,000) | NSD2 peptide methylation, 120 min | Histone-lysine N-methyltransferase NSD2 (Homo sapiens), O96028 | inhibition, % at 12.5 µM; in the data active = inhibition above about 50%
PGC1a acetyl inh = inhibitors of PGC1a acetylation signal, primary screen, cell-based, U2OS, AlphaScreen, inhibitor mode | AlphaScreen anti-acetyl-lysine; with virally co-expressed GCN5 acetyltransferase | inhibition, % at 15.6 µM | actives 0.17% (n = 350,000);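 active = every replicate shows inhibition of at least 40%; inconclusive = mean inhibition at least 40% but some replicate below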;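 note: 0% = neutral control wells and 100% = positive control wells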
* hit, by the source's call; ? = inconclusive; nt = no result shown; [ ] = another dose, or the depositor's remark.

SMILES | GSIS activator | HIV Env fusion | MLL AF4-AF9 inh | NSD2 HMT inh | PGC1a acetyl inh
Cc1c(NC(=O)C(C)OC(=O)c2sc3ccccc3c2Cl)c(=O)n(-c2ccccc2)n1C (stereo not given) | -3 | 18 | -24 | 3 | nt
COc1ccc(OC)c(-c2cc(C(=O)Nc3c(C)nn(Cc4ccc(Cl)cc4)c3C)no2)c1 | -23 | 87* | nt | -1 | 6
COc1nc(-c2ccccc2)c2cc(C)ccc2n1 | 72* | 10 | 3 | -5 | 11
O=S(=O)(NC1CC1)c1ccc(S(=O)(=O)N2CCCc3ccccc32)cc1 | -17 | 69* | -10 | -1 | 9
COc1cc2nc(Nc3ccc(C)c(C)c3)nc(N)c2cc1OC | 22 | -12 | 26* | 3 | nt
CCOC(=O)C(N)CSC1CC(=O)N(c2ccc(OCC)cc2)C1=O (stereo not given) | -1 | 4 | 1 | 5 | nt
Cc1nn(C)c(Cl)c1NC(=O)OCc1ccc(Cl)cc1Cl | nt | 73* | nt | -2 | nt
C[C@@H]1CN([C@H](C)CO)C(=O)CCCn2nncc2CO[C@H]1CN(C)S(=O)(=O)c1cn(C)cn1 | -2 | 4 | -3 | nt | 105*
CCn1c(SCC(=O)Nc2ccccc2F)nnc1-c1cnccn1 | 19 | -13 | -9 | -6 | 4
CN(C)CCn1c2c(c(SCC(=O)Nc3ccc4c(c3)OCCO4)nc1=O)CCC2 | 15 | -2 | 2 | 5 | -1
CN(C)CCNC(=O)C(=O)c1c(-c2ccccc2)cc2ccccn12 | 0 | 2 | 0 | 1 | 2
CC1=CC(C)(C)N2C(=O)C3(SCC(=O)N3c3ccc(F)cc3)c3cc(C)cc1c32 (stereo not given) | -34 | 72* | nt | 2 | -93
Cc1c(NC(=O)c2cccc(NC(=O)COc3ccccc3C#N)c2)c(=O)n(-c2ccccc2)n1C | -9 | 60* | 0 | 0 | nt
CO[C@H]1CN(C)C(=O)c2ccc(NC(=O)Nc3c(C)noc3C)cc2OC[C@@H](C)N(CC2CC2)C[C@@H]1C | 15 | -9[16.7 µM] | -3 | nt | 9
Cc1ccc(C(=O)N2CCN(c3ncccn3)CC2)cc1 | 13 | -1 | -6 | -5 | 80*
Cc1[nH]c2ccccc2c1N=Nc1ccc(F)cc1 | -14 | -9 | 30* | 35 | -18
CCOC(=O)C1CN(S(=O)(=O)c2ccccc2)c2cc(S(=O)(=O)CC)ccc2O1 (stereo not given) | nt | -44 | nt | 3 | 50*
Cc1cccc(-n2ncc3c2CCCC3NC(=O)c2ccncc2)c1C (stereo not given) | nt | 61* | -3 | 3 | 3
C[C@@H]1CN([C@@H](C)CO)C(=O)c2cccc(N(C)C)c2O[C@H]1CN(C)C(=O)NC1CCCCC1 | -11 | -21[16.7 µM] | -1 | nt | 0
COCc1cc(N2CCN(C(=O)OC(C)(C)C)C[C@@H]2C)ccc1N1C[C@@H](C)O[C@@H](C)C1 | nt | 2 | nt | nt | nt
Cc1cc(C)cc(NC(=S)N2CCC(NC(=O)c3ccco3)CC2)c1 | -2 | -22 | -1 | 8 | 1
Cn1nc(C(=O)N2CCCCC2)c2c1-c1ccccc1S(=O)(=O)C2 | 5 | -11 | 0 | 0 | 48*
CCOC(=O)C1CCCN(C(=O)c2cc3c(C)nc4ccccc4c3o2)C1 (stereo not given) | 15 | 56* | nt | nt | -3
CCCC#Cc1ccc2c(c1)O[C@H](CN(C)S(=O)(=O)c1cccc(OC)c1)[C@@H](C)CN([C@@H](C)CO)S2(=O)=O | -18 | -12[16.7 µM] | nt | nt | -18
Cc1ccc(S(=O)(=O)N2CCCCC2)cc1C(=O)OCC(=O)N1c2ccccc2NC(=O)C1(C)C | 8 | ? | -3 | 0 | 0
SMILES | GSIS activator | HIV Env fusion | MLL AF4-AF9 inh | NSD2 HMT inh | PGC1a acetyl inh
O=C(c1ccc(F)cc1)C(CN1CCOCC1)c1ccccc1 (stereo not given) | -17 | nt | 12 | nt | 60*
O=C(CSc1nc2ccccc2c(=O)n1Cc1ccco1)NCc1ccccc1 | nt | -45 | nt | -4 | 7
O=C(Cc1ccc(Cl)cc1)NCc1ccccc1Cl | -5 | -1 | 0 | -4 | nt
COc1ccc(-c2nn(-c3ccccc3)cc2N)cc1 | 0 | -117 | 0 | 63* | -1
COc1ccc(-c2nn(-c3ccccc3)cc2CO)cc1 | nt | nt | nt | 32 | 1
Cc1cc(O)c(C(C)C)cc1C1(c2cc(C(C)C)c(O)cc2C)OC(=O)c2ccccc21 | -19 | 68* | 1 | 2 | -3
COc1ccc(-c2ocnc2C(=O)Nc2ccc(N3CCOCC3)cc2N2CCOCC2)cc1OC | 85* | 5 | 18 | 3 | nt
